Key:
[1] = target: Tumor necrosis factor receptor superfamily member 10B (Homo sapiens) (UniProt O14763); assay: caspase-8 TRAIL sensitization, hit retest, confirmation, cell-based, NB7+caspase-8, with/without TRAIL, luminescence panel (AID 651596); settings: NB7 neuroblastoma + caspase-8, TRAIL sensitization, luminescence viability, with TRAIL, mean of runs, at 10 µM, stronger effect = higher value
[2] = as above; settings: NB7 neuroblastoma + caspase-8, without TRAIL, luminescence viability, without TRAIL, mean of runs, at 10 µM

Tumor necrosis factor receptor superfamily member 10B (Homo sapiens), sequence (O14763 whole entry, looked up): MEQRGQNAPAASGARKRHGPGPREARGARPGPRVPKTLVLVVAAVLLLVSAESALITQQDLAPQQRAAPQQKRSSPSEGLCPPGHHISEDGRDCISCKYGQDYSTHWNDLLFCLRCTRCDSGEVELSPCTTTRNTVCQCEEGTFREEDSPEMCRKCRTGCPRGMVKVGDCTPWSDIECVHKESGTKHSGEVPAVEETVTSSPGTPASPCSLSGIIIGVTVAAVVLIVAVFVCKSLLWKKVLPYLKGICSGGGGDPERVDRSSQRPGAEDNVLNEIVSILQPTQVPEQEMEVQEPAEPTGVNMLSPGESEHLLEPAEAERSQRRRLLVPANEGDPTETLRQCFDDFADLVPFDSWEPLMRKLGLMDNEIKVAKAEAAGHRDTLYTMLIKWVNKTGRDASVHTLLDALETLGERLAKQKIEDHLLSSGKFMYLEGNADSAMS

Clc1ccc(CSc2nc3ccncc3[nH]2)cc1
activity [1]: 96.8%
activity [2]: 96.1%

CCc1ccc(NC(=O)Nc2cccs2)cc1
activity [1]: 59%
activity [2]: 45.9%

Cc1nc2cc(-c3ccccc3)nn2c(N)c1-c1ccccc1
activity [1]: 59%
activity [2]: 44.4%

C=CCn1c(C)cc(C(=O)COC(=O)c2n[nH]c(=O)c3ccccc23)c1C
activity [1]: 74.4%
activity [2]: 57.4%

COc1ccc2cc3cc(C(=O)NC4CC4)sc3nc2c1
activity [1]: 80%
activity [2]: 81.4%

CN(C)S(=O)(=O)c1ccc(-c2cn3ccccc3n2)cc1
activity [1]: 66.2%
activity [2]: 73.5%

Cn1c(-c2ccccc2)c(C(=O)CCl)c2ccccc21
activity [1]: 99.2%
activity [2]: 99.2%

COc1ccc(C=C2CCc3ccccc3C2=O)cc1
activity [1]: 90.9%
activity [2]: 91.4%

CS(=O)(=O)Nc1cccc(NC(=O)C2Cc3c(-c4ccco4)ccnc3O2)c1 (configuration not stated)
activity [1]: 35.7%
activity [2]: 27.8%

Cc1ccc2nc(-c3ccncc3)cc(C(=O)Nc3ccncc3)c2c1
activity [1]: 19.9%
activity [2]: 6.6%

O=c1cc(-c2ccccc2)oc2ccc3ccccc3c12
activity [1]: 92.2%
activity [2]: 90.1%

Cc1ccc(-c2nnc(NC(=O)c3ccco3)o2)c(C)c1
activity [1]: 70.7%
activity [2]: 58.6%

COc1ccccc1Nc1nc(N)nc(CCl)n1
activity [1]: 98.8%
activity [2]: 96.4%

O=C(Nc1cccc(O)c1)c1cc(-c2ccccc2Cl)on1
activity [1]: 82.2%
activity [2]: 78%

CC(C)(C)OC(=O)NCc1ccc(NC(=O)c2nc[nH]c2C(=O)NCCCCNC(=O)c2[nH]cnc2C(=O)Nc2ccc(CNC(=O)OC(C)(C)C)cc2)cc1
activity [1]: 95.1%
activity [2]: 96.2%

Cc1ccc(-c2cc(C(=O)N/N=C/c3ccc([N+](=O)[O-])o3)c3ccccc3n2)o1
activity [1]: 83.8%
activity [2]: 73.7%

Reference: PubChem BioAssay
